Inconclusive results are not listed. The source made the active and inactive calls. Unless noted, the call rests on the fitted dose curve; in most records, active means well fitted curve in the direction sought with a large enough effect in the repeat runs; inconclusive means weak or mixed curves; inactive means no such curve, though single readings can be large; an effect the other way counts as inactive or inconclusive.
Legend:
[1] = qHTS assay to identify small molecule agonists of the peroxisome proliferator-activated receptor delta (PPARd) signaling pathway - cell viability counter screen (AID 743211); further: on the % scale 0 is the no-effect control and ±100 the full control effect; nearly all actives have a fitted effect of over 55% in size
Procedure, shortened: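 Tox21 library compounds, delivered in DMSO, were incubated 17 h with PPARd-bla HEK293H cells; cytotoxicity was taken from CellTiter-Glo luminescence read 30 min after reagent addition.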

[2] = qHTS assay to identify small molecule antagonists of the peroxisome proliferator-activated receptor delta (PPARd) signaling pathway - cell viability counter screen (AID 743213); further: on the % scale 0 is the no-effect control and ±100 the full control effect; nearly all actives have a fitted effect of over 50% in size
Procedure, shortened: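 PPARd-bla HEK293H cells (3000/well) got compound plus 300 nM L165041 agonist for 17 h at 37 C. Viability in the same wells came from CellTiter-Glo luminescence after 30 min at room temperature.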

[3] = target: Peroxisome proliferator-activated receptor delta (Homo sapiens) (UniProt Q03181); assay: qHTS assay to identify small molecule antagonists of the peroxisome proliferator-activated receptor delta (PPARd) signaling pathway (AID 743215; active means well fitted inhibition curve with a large enough effect in the signal ratio in the repeat runs, not every such curve was filed as active; the % refers to the signal ratio;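 further: cells stimulated with agonist L165041 at 300 nM final during compound exposure; series mostly up to about 62 µM; on the % scale 0 is the no-effect control and ±100 the full control effect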)
Chain of Peroxisome proliferator-activated receptor delta (Homo sapiens) (Q03181 whole entry, looked up): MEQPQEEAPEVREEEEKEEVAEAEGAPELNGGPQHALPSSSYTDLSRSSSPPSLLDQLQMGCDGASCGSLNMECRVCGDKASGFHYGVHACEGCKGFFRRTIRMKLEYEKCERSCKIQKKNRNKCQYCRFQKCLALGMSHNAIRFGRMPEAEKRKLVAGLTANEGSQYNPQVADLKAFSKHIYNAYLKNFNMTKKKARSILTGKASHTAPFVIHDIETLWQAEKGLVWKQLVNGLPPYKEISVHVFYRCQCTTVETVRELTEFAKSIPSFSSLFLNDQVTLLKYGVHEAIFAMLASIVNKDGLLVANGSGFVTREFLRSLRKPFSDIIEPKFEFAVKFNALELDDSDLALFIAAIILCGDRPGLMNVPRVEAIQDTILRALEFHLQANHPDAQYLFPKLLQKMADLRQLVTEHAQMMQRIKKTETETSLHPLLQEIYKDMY
Procedure, shortened: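 Inhibition of L165041-driven (300 nM final) PPARd signaling is scored in HEK293H UAS-bla cells. Exposure lasts 17 h at 37 C; beta-lactamase activity is then read by FRET substrate fluorescence after 2 h at room temperature.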

[4] = qHTS assay to identify small molecule agonists of the farnesoid-X-receptor (FXR) signaling pathway - cell viability counter screen (AID 743218); further: on the % scale 0 is the no-effect control and ±100 the full control effect; nearly all actives have a fitted effect of over 45% in size
Procedure, shortened: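 Cytotoxicity counter-screen run in parallel, same wells: FXR-UAS-bla HEK 293T cells dosed 16 h at 37 C, viability read by CellTiter-Glo luminescence after 30 min at room temperature.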

[5] = target: Bile acid receptor (Homo sapiens) (UniProt Q96RI1); assay: qHTS assay to identify small molecule agonists of the farnesoid-X-receptor (FXR) signaling pathway (AID 743220; active means well fitted activation curve with a large enough effect in the signal ratio in the repeat runs, not every such curve was filed as active; the % refers to the signal ratio; further: on the % scale 0 is the no-effect control and ±100 the full control effect)
Chain of Bile acid receptor (Homo sapiens) (Q96RI1 whole entry, looked up): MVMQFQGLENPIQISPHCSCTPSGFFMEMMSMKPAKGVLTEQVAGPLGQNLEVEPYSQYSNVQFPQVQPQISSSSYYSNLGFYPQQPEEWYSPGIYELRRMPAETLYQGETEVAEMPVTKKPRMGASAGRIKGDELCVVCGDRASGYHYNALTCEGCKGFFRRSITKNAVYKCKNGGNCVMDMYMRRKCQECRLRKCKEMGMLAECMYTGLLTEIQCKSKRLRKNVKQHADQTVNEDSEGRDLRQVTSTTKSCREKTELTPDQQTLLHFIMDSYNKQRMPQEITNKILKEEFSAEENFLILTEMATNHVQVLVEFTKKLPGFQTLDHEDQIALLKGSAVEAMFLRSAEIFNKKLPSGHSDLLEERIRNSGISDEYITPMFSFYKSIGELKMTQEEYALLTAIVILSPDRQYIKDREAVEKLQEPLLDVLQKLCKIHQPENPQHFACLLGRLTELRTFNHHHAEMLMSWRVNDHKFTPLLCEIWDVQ
Procedure, shortened: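 Beta-lactamase reporter under UAS control in GeneBLAzer FXR HEK 293T cells (5000/well) measured with LiveBLAzer FRET substrate after 2 h at room temperature. Compound exposure lasted 16 h at 37C.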

[6] = qHTS assay to identify small molecule antagonists of the farnesoid-X-receptor (FXR) signaling pathway - cell viability counter screen (AID 743221; active means well fitted cell-killing curve with a large enough effect in the repeat runs, not every such curve was filed as active; further: on the % scale 0 is the no-effect control and ±100 the full control effect; nearly all actives have a fitted effect of over 50% in size)
Procedure, shortened: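 Cytotoxicity is taken from ATP luminescence (CellTiter-Glo, 30 min, room temperature) in FXR-bla HEK 293T cells previously incubated 16 h at 37 C with compound and chenodeoxycholic acid at 50 uM final.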

[7] = target: Vitamin D3 receptor (Homo sapiens) (UniProt P11473); assay: qHTS assay to identify small molecule agonists of the vitamin D receptor (VDR) signaling pathway (AID 743222; calls by dose curve; further: on the % scale 0 is the no-effect control and ±100 the full control effect)
Chain of Vitamin D3 receptor (Homo sapiens) (P11473 whole entry, looked up): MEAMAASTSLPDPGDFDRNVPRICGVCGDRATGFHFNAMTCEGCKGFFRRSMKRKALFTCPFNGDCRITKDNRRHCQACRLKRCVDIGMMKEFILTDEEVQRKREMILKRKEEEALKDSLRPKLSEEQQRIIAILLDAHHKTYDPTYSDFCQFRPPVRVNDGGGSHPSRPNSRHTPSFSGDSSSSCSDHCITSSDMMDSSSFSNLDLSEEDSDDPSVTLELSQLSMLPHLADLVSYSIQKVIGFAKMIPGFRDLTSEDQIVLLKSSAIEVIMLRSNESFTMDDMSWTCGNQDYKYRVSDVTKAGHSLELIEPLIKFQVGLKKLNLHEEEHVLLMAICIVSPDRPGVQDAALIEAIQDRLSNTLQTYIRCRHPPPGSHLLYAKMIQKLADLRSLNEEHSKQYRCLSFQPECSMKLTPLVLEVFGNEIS
Procedure, shortened: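 Quantitative HTS agonist-mode screen: compounds in DMSO were pin-transferred onto VDR-bla cells and incubated 16 h at 37C, 5% CO2. Reporter activity was detected with LiveBLAzer B/G FRET substrate after 2 h at room temperature.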

[8] = qHTS assay to identify small molecule agonists of the vitamin D receptor (VDR) signaling pathway - cell viability counter screen (AID 743224); further: series mostly up to about 63 µM; on the % scale 0 is the no-effect control and ±100 the full control effect; nearly all actives have a fitted effect of over 50% in size
Procedure, shortened: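 Viability is measured in the same wells as the VDR-bla reporter assay: after 16 h compound treatment and 2 h substrate loading, CellTiter-Glo is added and luminescence read 30 min later.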

[9] = qHTS assay to identify small molecule antagonists of the vitamin D receptor (VDR) signaling pathway - cell viability counter screen (AID 743225); further: on the % scale 0 is the no-effect control and ±100 the full control effect; nearly all actives have a fitted effect of over 50% in size
Procedure, shortened: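 Same-well multiplex: following 16 h treatment of HEK 293T cells carrying a UAS-driven beta-lactamase reporter with compound and agonist (3 nM final), and a 2 h FRET substrate step, CellTiter-Glo was added and luminescence read after 30 min.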

[10] = qHTS assay to identify small molecule agonists of the NFkB signaling pathway (AID 1159509; active means well fitted curve in the direction sought with a large enough effect in the signal ratio in the repeat runs, not every such curve was filed as active; the % refers to the signal ratio; further: series mostly up to about 61 µM; on the % scale 0 is the no-effect control and ±100 the full control effect)
Procedure, shortened: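 NFkB-bla ME-180 cells carry a beta-lactamase reporter under an NF-kB response element. They were plated overnight, then exposed to compounds for 5 h at 37 C. Read-out is LiveBLAzer FRET after 1.5 hr at room temperature (405 nm excitation; 460/530 nm emission).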

[11] = qHTS assay to identify small molecule agonists of the NFkB signaling pathway - cell viability counter screen (AID 1159515; calls by dose curve; further: series mostly up to about 61 µM; on the % scale 0 is the no-effect control and ±100 the full control effect; nearly all actives have a fitted effect of over 55% in size)
Procedure, shortened: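 Multiplexed viability readout: after the 5 hr compound exposure and 1.5 hr FRET substrate step, CellTiter-Glo reagent went into the same NFkB-bla ME-180 wells; ATP luminescence was measured after 30 min at room temperature.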

[12] = qHTS assay to identify small molecule agonists of the endoplasmic reticulum stress response signaling pathway (AID 1159516; active means well fitted activation curve with a large enough effect in the signal ratio in the repeat runs, not every such curve was filed as active; the % refers to the signal ratio; further: on the % scale 0 is the no-effect control and ±100 the full control effect)
Procedure, shortened: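 Tox21 10K library screened in quantitative HTS format on ESRE-bla HeLa cells, a beta-lactamase reporter under ER stress response element control; 5 hr treatment, FRET read.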

[13] = qHTS assay to identify small molecule antagonists of the retinoid-related orphan receptor gamma (ROR-gamma) signaling pathway - cell viability counter screen (AID 1159520)
Procedure, shortened: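 Tet-on ROR gamma CHO cells were given compounds for 2 hr, then doxycycline hyclate at 1 uM final, and incubated 16 hr at 37 C. Viability was measured as ATP content by CellTiter-Glo luminescence.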

[14] = target: Nuclear receptor ROR-gamma (Homo sapiens) (UniProt P51449); assay: qHTS assay to identify small molecule antagonists of the retinoid-related orphan receptor gamma (ROR-gamma) signaling pathway (AID 1159521)
Procedure, shortened: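 Inducible-expression reporter assay: doxycycline (1 uM final) switched on RORγ in CHO cells bearing a ROR response element-luciferase construct, with test compounds present from 2 h beforehand. Decreased luminescence after 16 h defined antagonist activity.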

[15] = target: Peroxisome proliferator-activated receptor delta (Homo sapiens) (UniProt Q03181); assay: qHTS assay to identify small molecule agonists of the peroxisome proliferator-activated receptor delta (PPARd) signaling pathway (AID 743212; calls by dose curve; further: on the % scale 0 is the no-effect control and ±100 the full control effect)
Procedure, shortened: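 GeneBLAzer UAS-bla HEK293H cells carrying a PPARδ construct were exposed to compounds at 37 °C. Beta-lactamase activity was read by FRET fluorescence after 2 h at room temperature with LiveBLAzer B/G substrate.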

[16] = target: Bile acid receptor (Homo sapiens) (UniProt Q96RI1); assay: qHTS assay to identify small molecule antagonists of the farnesoid-X-receptor (FXR) signaling pathway (AID 743217; active means well fitted inhibition curve with a large enough effect in the signal ratio in the repeat runs, not every such curve was filed as active; the % refers to the signal ratio; further: on the % scale 0 is the no-effect control and ±100 the full control effect)
Procedure, shortened: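 Antagonist mode against 50 uM (final) chenodeoxycholic acid stimulation in FXR-bla HEK 293T cells, 16 h at 37 °C. Inhibition detected as reduced beta-lactamase activity via LiveBLAzer B/G FRET fluorescence after 2 h at room temperature.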

[17] = qHTS assay to identify small molecule agonists of the AP-1 signaling pathway - cell viability counter screen (AID 1159525; calls by dose curve; further: nearly all actives have a fitted effect of over 55% in size)
Procedure, shortened: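 AP-1-bla ME-180 cells in Opti-MEM with 0.5% dialyzed FBS, compound exposure 5 h at 37 C in 15-point titration. Viability read in the same wells as ATP content by CellTiter-Glo luminescence, normalised to tetra-n-octylammonium bromide and DMSO controls.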

[18] = qHTS assay to identify small molecule agonists of the AP-1 signaling pathway (AID 1159526; calls by dose curve; further: on the % scale 0 is the no-effect control and ±100 the full control effect)
[19] = target: Vitamin D3 receptor (Homo sapiens) (UniProt P11473); assay: qHTS assay to identify small molecule antagonists of the vitamin D receptor (VDR) signaling pathway (AID 743223; active means well fitted inhibition curve with a large enough effect in the signal ratio in the repeat runs, not every such curve was filed as active; the % refers to the signal ratio; further: on the % scale 0 is the no-effect control and ±100 the full control effect)
Procedure, shortened: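 Quantitative HTS in VDR-bla reporter cells stimulated with 1alpha,25-dihydroxyvitamin D3, 3 nM final. Compound exposure 16 h, 37C, 5% CO2. Read-out: beta-lactamase FRET substrate fluorescence, 2 h RT.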

Cc1ccc2c(c1[N+](=O)[O-])C(=O)c1ccccc1C2=O
inactive: Potency [1] | Potency [2] | Potency [3] | Potency [4] | Potency [5] | Potency [6] | outcome [7] | Potency [8] | Potency [9] | outcome [10] | Potency [11] | Potency [12] | Potency [13] | Potency [14]

C=CC(=O)NC(C)C
inactive: Potency [1] | outcome [15] | Potency [2] | Potency [3] | outcome [16] | Potency [4] | Potency [5] | outcome [7] | Potency [8] | Potency [9] | outcome [10] | Potency [11] | Potency [12] | Potency [13] | Potency [17] | outcome [18]

CC(C)COC(=O)c1ccc(O)cc1
inactive: Potency [1] | outcome [15] | Potency [2] | outcome [16] | Potency [5] | outcome [7] | outcome [19] | Potency [8] | Potency [9] | outcome [10] | Potency [11] | Potency [12] | Potency [13] | Potency [14] | Potency [17]

CCc1ccc(C)cc1
inactive: Potency [1] | outcome [15] | Potency [2] | Potency [3] | outcome [16] | Potency [4] | Potency [5] | Potency [6] | outcome [7] | outcome [19] | Potency [8] | Potency [9] | outcome [10] | Potency [11] | Potency [12] | Potency [13] | Potency [17] | outcome [18]

O=C(/C=C/c1ccc([N+](=O)[O-])cc1)c1ccccc1
inactive: outcome [15] | Potency [3] | Potency [4] | Potency [6] | outcome [7] | Potency [8] | Potency [9] | outcome [10] | Potency [11] | Potency [12] | Potency [13] | Potency [14] | Potency [17]

CCC(CO)(CO)CO
inactive: Potency [1] | Potency [2] | outcome [16] | Potency [4] | Potency [5] | Potency [8] | Potency [9] | outcome [10] | Potency [11] | Potency [12] | Potency [13] | Potency [14] | Potency [17] | outcome [18]

c1ccc2sc(SSc3nc4ccccc4s3)nc2c1
inactive: Potency [2] | Potency [3] | outcome [16] | Potency [5] | Potency [6] | outcome [7] | outcome [19] | Potency [8] | outcome [10] | Potency [11] | Potency [12] | activity, negative = cytotoxicity [13] -8.11% [at 19 µM] | activity change, negative = inhibition [14] 7.93% [at 19 µM] | viability change, negative = cytotoxic [17] -2.35% [at 15.8 µM] | activation [18] 15.6% [at 15.8 µM]

C1CCCCC1
inactive: Potency [1] | outcome [15] | Potency [2] | Potency [3] | outcome [16] | Potency [4] | Potency [5] | Potency [6] | Potency [8] | outcome [10] | Potency [11] | Potency [12] | Potency [13] | Potency [17] | outcome [18]

O=C(Oc1ccccc1)c1ccc2ccccc2c1O
inactive: Potency [1] | outcome [7] | outcome [19] | Potency [9] | outcome [10] | Potency [11] | Potency [12] | Potency [13] | Potency [14] | Potency [17] | outcome [18]

COC(OC)OC
inactive: Potency [1] | Potency [4] | Potency [6] | outcome [7] | outcome [19] | Potency [8] | Potency [9] | outcome [10] | Potency [11] | Potency [12] | Potency [13] | Potency [14] | Potency [17] | outcome [18]

Nc1nc2ccc(OC(F)(F)F)cc2s1
inactive: Potency [1] | outcome [15] | Potency [3] | Potency [6] | outcome [7] | outcome [19] | Potency [8] | outcome [10] | Potency [11] | Potency [12] | Potency [13] | Potency [14] | Potency [17]

CS(=O)(=O)c1ccc([C@@H](C[C@H]2CCC(=O)C2)C(=O)Nc2cnccn2)cc1Cl
inactive: outcome [15] | Potency [4] | Potency [6] | outcome [7] | Potency [8] | outcome [10] | Potency [11] | Potency [12] | Potency [13] | Potency [14] | Potency [17] | outcome [18]

Cc1cc([N+](=O)[O-])ccc1N
inactive: Potency [1] | outcome [15] | Potency [2] | Potency [3] | outcome [16] | Potency [5] | Potency [6] | outcome [7] | outcome [19] | Potency [8] | Potency [9] | outcome [10] | Potency [11] | Potency [12] | Potency [13] | Potency [17] | outcome [18]

CC(=O)OC(C)C[N+](C)(C)C (configuration not stated)
inactive: Potency [1] | Potency [2] | Potency [6] | outcome [7] | outcome [19] | Potency [8] | Potency [9] | outcome [10] | Potency [11] | Potency [12] | Potency [13] | Potency [14] | Potency [17]

CC(C)N(C)C
inactive: Potency [1] | outcome [15] | Potency [2] | Potency [3] | Potency [4] | Potency [6] | outcome [19] | Potency [8] | outcome [10] | Potency [11] | Potency [12] | Potency [13] | Potency [17] | outcome [18]

Cc1cc(CCCOc2c(C)cc(-c3noc(C(F)(F)F)n3)cc2C)on1
inactive: Potency [1] | Potency [2] | Potency [4] | outcome [7] | outcome [19] | Potency [9] | outcome [10] | Potency [11] | Potency [12] | Potency [13] | Potency [14] | Potency [17]

O=C(c1ccccc1)C1CCC1
inactive: Potency [1] | outcome [15] | Potency [6] | outcome [7] | outcome [19] | Potency [8] | Potency [9] | outcome [10] | Potency [11] | Potency [12] | Potency [13] | Potency [17] | outcome [18]

O=C1[C@@H]2[C@H]3CC[C@H](C3)[C@@H]2C(=O)N1CCCCN1CCN(c2ncccn2)CC1
inactive: Potency [1] | Potency [2] | Potency [4] | Potency [6] | outcome [7] | Potency [8] | outcome [10] | Potency [11] | Potency [12] | Potency [13] | Potency [14] | Potency [17] | outcome [18]

Reference: PubChem BioAssay (Tox21)
